Inconclusive results are not listed. Where a call stands in place of a potency, no number is given. Active and inactive are the calls of the source. The call rests on the fitted dose curve; in most records, active means well fitted inhibition curve with a large enough effect; inconclusive means small, poorly fitted or top-dose-only effect; inactive means no such curve, though single readings can be large or run the other way.
Potency means the concentration at half of the fitted maximal effect.

Sequence of Coelenterazine h 2-monooxygenase (Renilla reniformis) (P27652 whole entry, looked up): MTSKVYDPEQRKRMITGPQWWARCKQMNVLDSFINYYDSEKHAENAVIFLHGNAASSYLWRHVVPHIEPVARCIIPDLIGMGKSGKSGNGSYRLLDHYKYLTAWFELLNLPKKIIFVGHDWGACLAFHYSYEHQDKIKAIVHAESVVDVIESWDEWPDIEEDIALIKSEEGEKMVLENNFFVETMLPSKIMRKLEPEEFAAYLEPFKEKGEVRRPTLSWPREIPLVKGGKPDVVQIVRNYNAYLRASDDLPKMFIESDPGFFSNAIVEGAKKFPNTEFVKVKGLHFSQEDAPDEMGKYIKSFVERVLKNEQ

This test has as its target Coelenterazine h 2-monooxygenase (Renilla reniformis) (UniProt P27652). Briefly: qHTS Assay for Inhibitors of Sea Pansy Luciferase from the GSK Published Protein Kinase Inhibitor Set. The following applies: purified Renilla luciferase, luminescence; series mostly up to 57.5 µM. A digest of the protocol:
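Purified R. reniformis luciferase (1 nM final) with 5 uM coelenterazine h in 50 mM Tris acetate pH 7.5, 100 uM NaCl, 0.01% Tween-20, 0.05% BSA. A titration, about 60 uM to 300 pM; luminescence read after about 2 min.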
In the case of `CS(=O)(=O)CCNCc1ccc(-c2ccc3ncnc(Nc4ccc(OCc5cccc(C(F)(F)F)c5)cc4)c3c2)o1`, the Potency entry is “inactive”. Next, `Fc1ccc(-c2c(-c3ccncc3)nc3n2CCS3)cc1`: “inactive”; `Cc1ccc2c(-c3ccnc(Nc4cccc(C(F)(F)F)c4)n3)c(-c3ccccc3)nn2n1`: “inactive”; `Cc1ccc(-c2cc3c(NC(=O)C4CC4)ncnc3o2)cc1`: “inactive”. Next, `COC(=O)Nc1nc2ccc(Oc3ccc(NC(=O)Nc4cc(C(F)(F)F)ccc4F)cc3)cc2s1`: “inactive”; `NS(=O)(=O)c1ccc(-c2ccc3c(NC(=O)C4CC4)n[nH]c3c2)cc1`: “inactive”. Next, `Nc1ccc(C#Cc2cncnc2Nc2ccc(OCc3cccc(F)c3)c(Cl)c2)cc1`: “inactive”. As for `Fc1ccc(Oc2nccc(-c3c(-c4ccc(F)cc4)ncn3C3CCNCC3)n2)cc1`, the Potency result was “inactive”.

In the case of `CCS(=O)(=O)c1ccc(OC)c(Nc2ncc(-c3cccc(F)c3)o2)c1`, the Potency entry is “inactive”. As for `CCc1nccc2c1nc(-c1nonc1N)n2CC`, the Potency entry was “inactive”. As to `CS(=O)(=O)CCNCc1nc(-c2ccc3ncnc(Nc4ccc(F)c(Cl)c4)c3c2)cs1`, the Potency result was “inactive”. Next, `CN(C)CCNC(=O)Nc1ccc(N(C)c2ccnc(Nc3ccc(CS(C)(=O)=O)cc3)n2)cc1`: “inactive”; `O=C(Nc1n[nH]c2cc(-c3cc(F)ccc3F)ccc12)C1CC1`: “inactive”; `CS(=O)(=O)CCNCc1ccc(-c2ccc3ncnc(Nc4ccc(OCc5ccccc5)cc4)c3c2)o1`: “inactive”. Next, `COc1ccccc1C1=C(Nc2ccccc2)C(=O)NC1=O`: “inactive”. Turning to `COc1cccc(-n2ncc3c(NN=Cc4ccncc4)ncnc32)c1`, the Potency result was “inactive”. For the molecule `CCn1c(-c2nonc2N)nc2c(C#CC(C)(C)O)ncc(OC3CCNCC3)c21`, the Potency result was “inactive”. Next, `COC(=O)c1sc(-n2cnc3cc(OC)c(OC)cc32)cc1OCc1ccccc1C(F)(F)F`: “inactive”; `O=C1Nc2ccc(C(=O)c3ccco3)cc2/C1=C/c1cc(Cl)c(O)c(Cl)c1`: 16.3 µM (active); `O=C1NC(=O)C(c2ccccc2Cl)=C1Nc1cccc(O)c1`: “inactive”.

For `Cc1cccc(-c2[nH]ncc2-c2ccc3ncccc3n2)n1`, the Potency entry is “inactive”. Regarding `CNC(=O)c1cncc(C=Cc2c(C)cccc2C)c1`, the Potency entry is “inactive”.

Regarding `O=C(Nc1n[nH]c2nc(-c3ccco3)c(Br)cc12)C1CC1`, the Potency entry is “inactive”.

With `COc1ccc(-c2ccncc2)cc1C(N)=O`, the Potency entry is “inactive”. `Nc1nccc(-c2c(-c3ccc(F)cc3)ncn2CCCN2CCOCC2)n1`: the Potency entry was “inactive”. Next, `COC(=O)Nc1nc2ccc(S(=O)(=O)c3ccc(NC(=O)Nc4cc(C(F)(F)F)ccc4F)cc3)cc2[nH]1`: “inactive”; `Cc1ccc2[nH]c(O)c(N=Nc3ccc(S(N)(=O)=O)cc3)c2c1`: “inactive”; `O=C(OC1CNC(C#Cc2cc3ncnc(Nc4ccc5c(cnn5Cc5ccccc5)c4)c3s2)C1)N1CCOCC1` (centres undefined): “inactive”. Next, `CN1CCC(n2cnc(-c3ccc(F)cc3)c2-c2ccnc(Nc3ccccc3)n2)CC1`: “inactive”; `COc1ccc2cc(-c3c(-c4ccncc4)nc(-c4ccc(S(C)(=O)=O)cc4C)n3C)ccc2c1`: “inactive”; `CS(=O)(=O)Nc1ccc(-c2ccc3c(NC(=O)C4CC4)n[nH]c3c2)cc1`: “inactive”.

Regarding `COC(=O)Nc1nc2ccc(Oc3cccc(NC(=O)Nc4cc(C(F)(F)F)ccc4F)c3)cc2[nH]1`, the Potency result was “inactive”. In the case of `Clc1ccc(-c2nn3ncccc3c2-c2ccnc(Nc3ccccc3)n2)cc1`, the Potency entry was “inactive”. For `NC(=O)Cc1ccccc1Oc1nccc(-c2c(-c3ccc(F)cc3)ncn2C2CCNCC2)n1`, the Potency entry is “inactive”. Next, `CS(=O)(=O)CCNCc1ccc(-c2ccc3ncnc(Nc4ccc(OCc5ccccc5)c(Br)c4)c3c2)o1`: “inactive”; `COc1cc2ncn(-c3cc(OC(C)c4ccccc4Cl)c(C(N)=O)s3)c2cc1OC` (centres undefined): “inactive”; `CN(C)CCCn1c(-c2nonc2N)nc2cnccc21`: “inactive”. As for `NC(=O)c1cccc(Nc2nccc(Nc3cccc4[nH]ncc34)n2)c1`, the Potency entry was “inactive”. Next, `COc1ccc(-c2ccc3c(NC(=O)C4CC4)n[nH]c3n2)cc1`: “inactive”.

The values are drawn from PubChem BioAssay AID652015 (National Center for Advancing Translational Sciences (NCATS), 2013).
